Source: PubChem (several laboratories)
DUSP1 inh: human dual specificity phosphatase 1 inhibition. P28562. recombinant MKP-1, OMFP hydrolysis fluorescence. inhibition, %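 (compounds tested at a single concentration somewhere between 10 and 100 µM)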. 0.15% of 65,000 active. AID 374;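 active = inhibition above about 50%, limit read from the data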
Target sequence (P28562 whole entry, looked up): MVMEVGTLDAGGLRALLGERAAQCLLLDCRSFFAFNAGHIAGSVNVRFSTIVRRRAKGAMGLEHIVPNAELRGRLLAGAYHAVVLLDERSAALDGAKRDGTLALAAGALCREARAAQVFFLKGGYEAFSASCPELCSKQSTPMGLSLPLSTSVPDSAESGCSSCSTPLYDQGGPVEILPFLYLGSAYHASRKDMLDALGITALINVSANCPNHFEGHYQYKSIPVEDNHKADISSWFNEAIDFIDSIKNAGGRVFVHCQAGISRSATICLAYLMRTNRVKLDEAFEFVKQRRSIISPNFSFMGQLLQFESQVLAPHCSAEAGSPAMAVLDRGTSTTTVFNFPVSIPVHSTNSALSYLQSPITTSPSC
Jurkat viability: cytotoxicity toward Jurkat cells; Jurkat E6.1 viability, ATP luminescence, 48 h; inhibition, % at 4 µM; 1.2% of 56,000 active;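 active = inhibition above the mean inhibition of all tested compounds plus 3 SD, cut at about 28% in these data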
Htt clearance: compounds clearing mutant huntingtin protein; HeLa Exon1htt(103Q)mCFP, aggregate imaging; zero = plate's median compound well; inhibition, % at 1.5 µM; 0.42% of 47,000 active;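 active = inhibition of aggregate fluorescence above about 70%, also judged a hit by eye on the cell image, limit read from the data, passing the limit was not always enough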;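 also: cells exposed to compound for three days before fixation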
SK-BR-3 tox 24h: SK-BR-3 proliferation inhibitors. SK-BR-3 viability, CellTiter-Glo ATP luminescence, 24 h; stronger effect = lower value. viability, % at 10 µM. AID 847. 0.47% of 41,000 active;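 active = viability at or below the median of all test compounds minus 3 SD, in both replicates if run twice, cut at about 45% in these data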
Cdc25B inh: human M-phase inducer phosphatase 2 inhibition. P30305. recombinant Cdc25B, OMFP fluorescence Ex485/Em525. inhibition, %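 (compounds tested at 10 µM final in the well)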. 0.1% of 65,000 active; in the data active = inhibition above about 50%
Numbers stand for hits; – = inactive; · = not tested or not shown. Hits are enriched below; roughly 1.6% of the tested compounds scored in any of these assays.

SMILES | DUSP1 inh | Jurkat viability | Htt clearance | SK-BR-3 tox 24h | Cdc25B inh
O=C(CS(=O)(=O)c1ccccc1)N1CCCCCC1 | – | – | – | – | –
COc1ccc(C(=O)N=c2sc3c(C)ccc(OC)c3n2C)cc1 | · | · | – | · | ·
CCCCOc1ccc(C(=O)Nc2ccncc2)cc1 | – | 91 | · | – | –
CS(=O)(=O)n1nc(OC(=O)c2cccc3ccccc23)cc1N | – | – | – | 42 | –
CCOc1ccc(C2c3c(oc4ccccc4c3=O)C(=O)N2c2ccccn2)cc1OC (stereo not drawn) | – | – | · | · | –
Cc1nc2ccccn2c1-c1csc(NCc2ccco2)n1 | – | 32 | – | – | –
Cc1ccc(S(=O)(=O)NCc2ccncc2)cc1 | – | 76 | – | · | –
C=C(C)COc1ccc(-c2[nH]ncc2-c2ccc(OC)c(OC)c2)c(O)c1 | – | 65 | · | – | –
CCOc1cc(C2c3c(n[nH]c3C)C(=O)N2c2ccc(Br)cc2)ccc1O (stereo not drawn) | – | – | – | 37 | –
O=C(CC1CCCC1)OCn1nnc2ccccc2c1=O | – | – | · | · | –
CCOC(=O)COc1cccc2c(=O)n(CC(=O)N3CCc4ccccc43)ccc12 | – | – | – | · | –
O=S(=O)(c1ccc2c(c1)C(=NO)c1cc(S(=O)(=O)N3CCCCC3)ccc1-2)N1CCCCC1 | – | – | · | 3.5 | –
CC(C)CCNC(=O)C1CCN(c2nc3ccccc3o2)CC1 | – | – | – | · | 71
CCN(CC)C(=O)Cn1cnc2sc(C(=O)Nc3cc(OC)c(OC)c(OC)c3)c(C)c2c1=O | · | · | – | · | ·
COc1cc(C2c3c(n[nH]c3C)C(=O)N2c2ccc(Br)cc2)ccc1O (stereo not drawn) | – | – | – | – | –
O=C(c1ccco1)N1CCN(S(=O)(=O)Cc2ccc(Cl)cc2)CC1 | – | – | · | – | –
O=C1NCCCC2c3c(cc(Br)c(O)c3Br)OC12N1CCOCC1 (stereo not drawn) | – | – | – | – | –
CCOC(=O)c1ccc(CNC(=O)c2cc(C(C)(C)C)oc2C)o1 | – | – | – | – | –
CC(C)c1ccc(-c2noc(C3CCCN(C(=O)c4ccc(F)cc4F)C3)n2)cc1 (stereo not drawn) | – | – | · | – | –
Clc1ccc(COn2nnc3ccccc32)c(Cl)c1 | – | – | – | – | –
CCOc1ccc(S(=O)(=O)NCc2ccncc2)cc1 | · | · | – | · | ·
CCCC(C)C1C(C#N)=C(N)Oc2cc(C)oc(=O)c21 (stereo not drawn) | – | – | – | – | –
Cc1ccc(C2C=C(c3ccccc3OC(F)F)Nc3ncnn32)cc1 (stereo not drawn) | – | – | · | – | –
Cc1ccc(C(=O)Nc2ccc3cn[nH]c3c2)cc1S(=O)(=O)N1CCCCC1 | · | · | – | · | ·
Cc1onc(-c2ccccc2)c1C(=O)Nc1ccccc1N1CCOCC1 | – | – | · | · | –
SMILES | DUSP1 inh | Jurkat viability | Htt clearance | SK-BR-3 tox 24h | Cdc25B inh
O=C(COc1ccccc1)N1CCN(S(=O)(=O)c2cccs2)CC1 | – | – | · | – | 61
CCN(CC)Cc1c(O)ccc2occ(C(=O)c3ccc(OC)cc3)c12 | · | · | – | · | ·
Cc1ccccc1-n1c(SCC(=O)c2cc(C)n(C)c2C)nnc1-c1ccncc1 | – | – | – | · | –
Cc1nnc(SCC(N)=O)n1CCc1ccccc1 | · | · | 71 | · | ·
O=C(NC1CC1)c1c[nH]c2ccc(S(=O)(=O)Nc3cccc(C(F)(F)F)c3)cc2c1=O | 52 | – | – | · | –
CC1CCCCC1NS(=O)(=O)c1ccc(S(=O)(=O)NCc2ccncc2)cc1 (stereo not drawn) | 81 | 92 | · | – | –
CCOC(=O)COc1cccc2c(=O)n(CC(=O)NCc3ccc4c(c3)OCO4)ccc12 | – | 51 | – | · | –
CCCCOc1ccc(C(=O)NCC(=O)NCC(=O)OCC)cc1 | – | · | · | – | 91
Cc1ccc(-c2noc(C3CCCN(C(=O)c4ccc(F)cc4F)C3)n2)cc1 (stereo not drawn) | – | – | · | 42 | –
Cc1cc(NC(=O)c2cc(-c3ccncc3)nc3c(C)cccc23)no1 | – | 78 | – | – | –
CCc1nnc(NC(=O)CSc2nccn2-c2cc(C)cc(C)c2)s1 | – | – | · | · | –
NC(=O)CCn1c(=O)oc2ccccc21 | – | – | – | – | –
Cc1cccc(NC(=O)Cc2noc3ccccc23)c1 | · | · | 84 | · | ·
c1ccc(-c2nc(N3CCCCCC3)c3ccccc3n2)nc1 | – | 72 | – | – | –
CCCCOc1ccc(C(=O)NC)cc1 | – | – | – | – | –
O=C1NCCCC2c3cc(O)c4ccccc4c3OC12N1CCCCC1 (stereo not drawn) | – | – | – | 5.1 | –
